High-throughput results (PubChem)
Rows were chosen to be rich in hits. Some 2.5% of all compounds tested hit in one or more screens of this group.
ABCB6 inh MLPCN: inhibitors of human ABC transporter ABCB6; K562-ABCB6 porphyrin accumulation, flow cytometry, 1 h; active compounds read low; fluorescence ratio to DMSO, % at 10 µM; 360,000 tested, 0.19% active; AID 602162;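 active means fluorescence ratio to DMSO below 75%, the collection mean minus 3 SD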;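 further: signal is porphyrin accumulated inside mitochondria; lower ratio means ABCB6 inhibition with less porphyrin fluorescence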
Target sequence (Q9NP58 whole entry, looked up): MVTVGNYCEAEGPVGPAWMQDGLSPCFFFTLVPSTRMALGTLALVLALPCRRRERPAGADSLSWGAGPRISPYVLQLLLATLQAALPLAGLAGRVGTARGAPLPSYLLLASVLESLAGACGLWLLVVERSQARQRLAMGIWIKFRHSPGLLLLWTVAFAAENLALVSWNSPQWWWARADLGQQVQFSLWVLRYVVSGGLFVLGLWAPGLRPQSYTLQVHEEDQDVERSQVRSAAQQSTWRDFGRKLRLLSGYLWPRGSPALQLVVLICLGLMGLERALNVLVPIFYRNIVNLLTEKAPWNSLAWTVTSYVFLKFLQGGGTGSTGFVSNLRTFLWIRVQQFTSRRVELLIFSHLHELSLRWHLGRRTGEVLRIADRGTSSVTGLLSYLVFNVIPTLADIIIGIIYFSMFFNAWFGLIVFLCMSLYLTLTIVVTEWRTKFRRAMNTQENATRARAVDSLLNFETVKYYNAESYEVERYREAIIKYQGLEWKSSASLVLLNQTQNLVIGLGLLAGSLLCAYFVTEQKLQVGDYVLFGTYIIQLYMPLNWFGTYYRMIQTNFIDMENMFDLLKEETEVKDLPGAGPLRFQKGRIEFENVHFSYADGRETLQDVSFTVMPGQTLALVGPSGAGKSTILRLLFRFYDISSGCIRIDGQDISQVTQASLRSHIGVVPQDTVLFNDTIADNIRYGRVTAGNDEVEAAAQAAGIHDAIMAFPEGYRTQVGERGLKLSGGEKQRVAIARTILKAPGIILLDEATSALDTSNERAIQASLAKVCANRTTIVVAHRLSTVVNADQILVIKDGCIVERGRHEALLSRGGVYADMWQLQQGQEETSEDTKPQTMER
PG9 Ab binder: small molecules binding HIV-1 gp120 antibody PG9; TR-FRET gp120-PG9 antibody binding; inhibition, % at 6.7 µM; 360,000 tested, 0.43% active; AID 624416; in the data active means inhibition above about 8.5%
Granule exo inh: blocks lytic granule exocytosis; TALL-104 LAMP-1 surface exposure, flow cytometry; cells stimulated with thapsigargin and PMA; inhibition, % at 10 µM; 360,000 tested, 0.66% active;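 active means inhibition above about 55%, limit read from the data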
rCAG binder: molecules binding r(CAG) RNA repeats; r(CAG) RNA repeat, TO-PRO-1 dye displacement fluorescence; inhibition, % at 3 µM; 370,000 tested, 1.3% active; AID 651821;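 active means inhibition above the plate cutoff, the mean of all test compounds on that plate plus 3 SD, cut at about 35% in these data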;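 further: higher means more dye released from RNA so lower well fluorescence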
rCAG bind conf: r(CAG) RNA repeat binding, confirmation; shares compounds with rCAG binder; TO-PRO-1 dye displacement fluorescence; inhibition, % at 3 µM; 4,300 tested, 70% active;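 active means inhibition above a per-plate cutoff, the mean inhibition of sample wells plus 3 SD, cut at about 35% in these data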;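 further: loss of TO-PRO-1 fluorescence as compound displaces dye from 1x1 AA loop RNA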
dCAG dye counter: DNA CAG dye complex inhibition counter-screen; shares compounds with rCAG binder; AID 652068; inhibition, % at 3 µM; 4,300 tested, 94% active; d(CAG) DNA oligo TO-PRO-1 dye displacement, fluorescence;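 active means inhibition above its plate's cutoff, the mean test-well inhibition plus 3 SD, cut at about 4.8% in these data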;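 further: hits displace the dye from DNA and so lower well fluorescence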
Large screens that a line does not name were inactive (follow-up assays come after a bar, where shown).

CCCCOC(=O)Nc1ccc(S(=O)(=O)Nc2ccc([N+](=O)[O-])cc2)cc1	rCAG binder 51 | rCAG bind conf inactive | dCAG dye counter 9.9
CC(C)C(NC(=O)c1ccccc1)C(=O)OCC(=O)N1CCCCC1 (stereo unspecified)	none
COc1ccc(NS(=O)(=O)c2cccc(NC(=O)c3ccc(S(=O)(=O)N4CCCCCC4)cc3)c2)cc1	none (no result: PG9 Ab binder, rCAG binder)
N#Cc1c(-c2cccs2)nc(SCC(=O)c2cccs2)[nH]c1=O	rCAG binder 79.4 | rCAG bind conf 64.7 | dCAG dye counter 29.1
COc1ccc(CC(=O)Nc2ccc(C(=O)O)cc2NC(=O)Cc2ccc(OC)cc2)cc1	none
CC1(C(=O)NS(=O)(=O)c2cccc(C#N)c2)CCN1C(=O)c1ccccc1CCc1ccccc1 (stereo unspecified)	rCAG binder 45.8 | rCAG bind conf 38.9 | dCAG dye counter 9.5
O=C(CSc1nc(O)c(Cc2ccccc2)c(=O)[nH]1)Nc1nnc(SCc2ccccc2)s1	rCAG binder 52.8 | rCAG bind conf inactive | dCAG dye counter 7.5
Cc1ccc(C(=O)Nc2cc(S(=O)(=O)N3CCOCC3)ccc2N2CCCC2)cc1	none
COC(=O)c1ccccc1NCc1cc(=O)oc2cc(O)c(O)cc12	rCAG binder 36 | rCAG bind conf 52 | dCAG dye counter 23
Cc1cc(NS(=O)(=O)c2ccc(Nc3nc(-c4ccc(C)c(C)c4)cs3)cc2)no1	rCAG binder 88 | rCAG bind conf 84 | dCAG dye counter 55
Cc1onc(-c2ccccc2Cl)c1C(=O)Nc1ccccc1	none
Cc1onc(-c2ccccc2Cl)c1C(=O)Nc1ccc(S(=O)(=O)Nc2nccs2)cc1	rCAG binder 41 | rCAG bind conf 37 | dCAG dye counter 13
O=C(NC(Cc1ccccc1)C(=O)O)/C(=C/c1ccc(F)cc1)NC(=O)c1ccccc1 (stereo unspecified)	none
CCC(Sc1nc(-c2ccccc2)c(C#N)c(=O)[nH]1)C(=O)Nc1nnc(C)s1 (stereo unspecified)	rCAG binder 43.9 | rCAG bind conf 42.6 | dCAG dye counter 11.9
COc1ccccc1OC(C)C(=O)Nc1nc(-c2ccc(S(=O)(=O)N3CCOCC3)cc2)cs1 (stereo unspecified)	none
CC1(C(=O)NS(=O)(=O)c2cccc(C#N)c2)CCN1C(=O)C1(c2ccc(Cl)cc2)CC1 (stereo unspecified)	none
COc1ccc(/C=C(\NC(=O)c2ccc(OC)cc2)C(=O)Nc2ccccc2C(=O)O)cc1	rCAG binder 39 | rCAG bind conf inactive | dCAG dye counter inactive
CN1C(=O)/C(=C/c2ccc(-c3ccccc3[N+](=O)[O-])o2)SC1=Nc1ccc(Cl)c(C(=O)O)c1	rCAG binder 43 | rCAG bind conf 85 | dCAG dye counter 51
O=C(CSc1nc2ccccc2c(=O)[nH]1)c1cccs1	none
N#Cc1c(-c2ccco2)ccn(Cc2cccc(F)c2)c1=O	none
CN1c2ccccc2C(O)=C(C(=S)Nc2ccc(F)c(Cl)c2)S1(=O)=O	rCAG binder 82 | rCAG bind conf 72 | dCAG dye counter 32
O=C(CSc1nnc2ccccn12)NC(=O)c1ccccc1Cl	none
Cn1cc(CCOCc2ccccn2)c2ccccc21	none (no result: ABCB6 inh MLPCN, Granule exo inh)
O=C(Nc1ccccc1C(=O)Nc1nnc(C(F)(F)F)s1)c1ccccc1Cl	rCAG binder 65 | rCAG bind conf 71 | dCAG dye counter 30
O=C(COC(=O)c1cc(S(=O)(=O)N2CCCC2)ccc1O)Nc1ccc(S(=O)(=O)N2CCOCC2)cc1	none
O=C(O)c1[nH]c2ccccc2c1C(c1cc(Br)ccc1O)c1c(C(=O)O)[nH]c2ccccc12	rCAG binder 95 | rCAG bind conf 76 | dCAG dye counter 40
N#Cc1c(-c2ccccc2)nc(SCC(=O)Nc2ccccc2F)[nH]c1=O	rCAG binder 44.0 | rCAG bind conf inactive | dCAG dye counter 8.2
Cc1ccc2nc(N3C(=O)C(O)=C(C(=O)c4ccc(C)o4)C3c3cccc(O)c3)sc2c1 (stereo unspecified)	rCAG binder 70 | rCAG bind conf 69 | dCAG dye counter 33
COc1cc(C=NNc2ccccc2)ccc1OC(=O)c1ccccc1	none
Cc1ccc(S(=O)(=O)N2[C@@H](c3ccc(Cl)cc3)C(C(=O)O)=CC[C@H]2c2ccc3c(c2)OCO3)cc1	rCAG binder 54 | rCAG bind conf 60 | dCAG dye counter 23
COc1cc2cccc(OC)c(=O)c2c(OC)c1OC	none
CCOC(=O)c1c(NC(C)=O)sc(/C(C)=N/Nc2ccc(C(=O)O)cc2)c1C	rCAG binder 40.0 | rCAG bind conf inactive | dCAG dye counter inactive
CCOC(=O)C1=C(C)N=c2s/c(=C/c3ccc(OCC(=O)O)cc3)c(=O)n2C1c1ccc(F)cc1 (stereo unspecified)	rCAG binder 69 | rCAG bind conf 77 | dCAG dye counter 36
O=C(Nc1ccccc1-c1nnn(CC(=O)N2CCOCC2)n1)c1ccccc1F	none
COc1ccc(N2CCCN(CC(=O)Nc3ccccc3C)CC2)cc1	none (no result: ABCB6 inh MLPCN, PG9 Ab binder, Granule exo inh)
CC(C)(C)C(=O)NC1CC2CCCC(C1)N2C(=O)Nc1ccccc1Cl (stereo unspecified)	none
Cc1ccc(C)c(Sc2ccc(S(=O)(=O)Nc3ccc(C(=O)O)cc3)cc2)c1	rCAG binder 38 | rCAG bind conf 41 | dCAG dye counter 11
CC(NC(=O)c1ccc(OC2CCN(Cc3ccccn3)CC2)cc1)c1nccs1 (stereo unspecified)	none
O=C(O)c1cc([N+](=O)[O-])cc([N+](=O)[O-])c1N1CCN(c2cccc(C(F)(F)F)c2)CC1	rCAG binder 41 | rCAG bind conf inactive | dCAG dye counter 5.7
O=C(Nc1cc(S(=O)(=O)N2CCOCC2)ccc1O)c1ccc(NS(=O)(=O)c2ccc(Cl)s2)cc1	rCAG binder 63.8 | rCAG bind conf 42.0 | dCAG dye counter 12.2
CC[C@@H]1C=C(C(=O)O)[C@H](c2ccc3c(c2)OCO3)N1S(=O)(=O)c1ccc(C)cc1	none
COc1cc(C(=O)NCc2ccncc2)cc(OC)c1OC	none
CCSc1nnc(NC(=O)CSc2sc3c(O)cc(=O)[nH]c3c2C#N)s1	rCAG binder 58 | rCAG bind conf 63 | dCAG dye counter 28
O=C(COC(=O)C12CC3CC(CC(Br)(C3)C1)C2)Nc1ccc2[nH]c(=O)[nH]c2c1	none
COc1ccc(NS(=O)(=O)c2ccc(O)c(NC(=O)c3ccc(S(=O)(=O)N4CCCC4)cc3)c2)cc1	rCAG binder 74.0 | rCAG bind conf 49.8 | dCAG dye counter 17.6
COc1cc(/C=N/NC(=O)c2ccc(NS(=O)(=O)c3cccs3)cc2)cc(OC)c1O	none
CCOC(=O)N(C)C[C@H]1OCc2cnnn2CCCC(=O)N([C@H](C)CO)C[C@@H]1C	none (no result: ABCB6 inh MLPCN, Granule exo inh)
COc1ccc([C@@H]2CC=C(C(=O)O)[C@H](c3ccc(F)cc3)N2S(=O)(=O)c2ccccc2C)cc1	rCAG binder 59 | rCAG bind conf 45 | dCAG dye counter 13
O=c1oc2ccccc2cc1-c1nc(-c2cccs2)cs1	rCAG binder 41 | rCAG bind conf inactive | dCAG dye counter 8.6
COc1ccc(NC(=O)CN(C)CC(=O)N(C)C2(C#N)CCC(C)CC2)cc1 (stereo unspecified)	none
CC(=O)Nc1ccc(NC(=O)C2(C)Cc3c(-c4cccc(C(F)(F)F)c4)ccnc3O2)cc1 (stereo unspecified)	none
